In all, about 1,200 compounds went through this assay and about 870 (72%) were called active. Roughly 3% stayed inconclusive and do not appear here.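 Rule for the calls: active = every test run fits a falling curve whose half-maximal concentration is at most twice the top valid dose; inconclusive = runs disagree, or flat 30 to 70% inhibition, or poor fit; inactive = every run inactive: flat, rising or weaker potency.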 So high a share suggests a set chosen from earlier hits. These entries were drawn from the full list. Results with a measured potency or affinity are listed apart.
Assay: ZM109 Env clade C HIV-1 fusion inhibitors, dose response, HeLa effector, CEM target cells, luciferase, cherry-pick (AID 652058);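 note: 0% = neutral control wells and -100% = maraviroc 300 nM wells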
Conditions: HeLa Env/CEM cell fusion, 16-24 h; series mostly up to 35 µM; activity change, negative = inhibition: at the top concentration

Activity change, negative = inhibition, inactive:
C[C@H]1CN([C@@H](C)CO)C(=O)c2cccc(NC(=O)C3CCCCC3)c2O[C@H]1CN(C)S(C)(=O)=O 11.4%
CNC[C@@H]1Oc2c(N)cccc2C(=O)N([C@@H](C)CO)C[C@@H]1C 15.9%
C[C@@H]1CN([C@@H](C)CO)C(=O)c2cccc(NC(=O)c3cnccn3)c2O[C@H]1CN(C)Cc1ccc(Cl)c(Cl)c1 95.2%
c1csc(-c2csc3ncnc(NCCCN4CCOCC4)c23)c1 -26.2%
Oc1ccc(C=NNc2ccccn2)c(O)c1 23.9% [at 16 µM]
COc1ccc(-c2nnc(Nc3nc4c(OC)cccc4s3)o2)cc1 5.13%
CCn1ncc(C2=NOC(C(=O)Nc3ccc(C)cc3)C2)c1C (centres undefined) 6.73% [at 16 µM]
Cc1ccc(-n2nnnc2-c2cnn(-c3ccc(F)cc3)c2C(F)(F)F)cc1 4.65%
C[C@H](CO)N1C[C@H](C)[C@H](CN(C)C(=O)Nc2ccccc2)Oc2c(NS(=O)(=O)c3ccc(F)cc3)cccc2C1=O 84.3% [at 16 µM]
CNC[C@H]1Oc2c(NC(=O)Nc3ccc(C(F)(F)F)cc3)cccc2C(=O)N([C@@H](C)CO)C[C@H]1C 39.4% [at 16 µM]
C[C@@H]1CN([C@H](C)CO)C(=O)c2cc(NS(=O)(=O)c3ccc(F)cc3)ccc2O[C@H]1CN(C)Cc1ccc(C(F)(F)F)cc1 -41.2%
Cc1ccc(-n2ncc3c(N4CCN(c5ccccc5)CC4)ncnc32)c(C)c1 181%
Cc1ccc(Cn2ncc3c(N4CCN(c5ccc(C)cc5)CC4)ncnc32)cc1 -44.6%
COc1cccc(CNc2nc(NCc3ccccc3OC)nc3ccsc23)c1 -21.1%
CCOc1ccc(-c2cc(CCCC(=O)Nc3cccc(OC)c3)no2)cc1 71.3%
Cc1cc(C(C)(C)C)oc1C(=O)N(CC(=O)NC1CCCC1)Cc1ccc(Cl)cc1 -42.4%
CCCc1cc(C(=O)NCc2ccc(OC)cc2)no1 28.6%
O=C(CC1C(=O)NCCN1Cc1cccc(F)c1)NC1CCCCC1 (centres undefined) -44.7%
CCN(CCn1cccn1)C(=O)CC1C(=O)NCCN1CCc1ccccc1 (centres undefined) -40.9%
COc1ccc(-c2cn3c(C)c(C(=O)Nc4cccc(NC(C)=O)c4)sc3n2)cc1 -22% [at 16 µM]
Cn1cc(S(=O)(=O)N2CCOCC2)cc1C(=O)Nc1cccc(Cl)c1 -25.3%
COc1cccc(CN2CCC2(C)C(=O)Nc2cccc(Oc3ccccc3)c2)c1OC (centres undefined) -31.8%
CC(=O)c1ccc([C@H]2C[C@@]34CN(C(=O)OC(C)(C)C)S(=O)(=O)[C@H]3C[C@H]2O4)cc1 40.5%
c1ccc(Cc2cnc(N3CCN(Cc4csc5ccccc45)CC3)nc2)cc1 16.5%
O=C(NNC(=O)C(c1ccccc1)c1ccccc1)c1ccccn1 -20.2%
CC(C)(C)n1nc(Cc2cccc3ccccc23)c2c(N)ncnc21 16.9%
C[C@@H]1CN([C@H](C)CO)C(=O)c2cccc(NC(=O)c3ccncc3)c2O[C@@H]1CN(C)Cc1ccc(C(=O)O)cc1 -18.2%
COc1ccccc1N1CCN(Cc2ccc(O)c3ncccc23)CC1 41.3%
O=C(Nc1ccc(CN2CCOCC2)cc1)c1ccc(-c2cccc(Cl)c2)o1 117%
Cc1cc(C)nc(/N=C(\N)Nc2ccc(CC(=O)OC(C)C)cc2)n1 38.8%
CCC(=O)NC(=S)Nc1cccc(Cl)c1N1CCCCC1 43.4%
COc1ccc([Si](C)(C)[C@H]2[C@H](CCO)O[C@@]3(C(=O)N(Cc4cccc(N5CCOC5=O)c4)c4ccccc43)[C@@H]2C)cc1 -36.4%
O=C(Nc1cccn(Cc2c(Cl)cccc2Cl)c1=O)c1ccc(Cl)cc1 55.6%
O=C(NCc1ccccc1)c1ccc(C(=O)NCc2ccccc2)cc1 -58.9%
COc1ccc(OC2C(=O)N(Cc3ccc4c(c3)OCO4)C2c2cccs2)cc1 (centres undefined) -20%
COc1ccc(NC(=O)C2(C)CCN2Cc2ccccc2OC(F)F)cc1OC (centres undefined) -0.246%
CCOC(=O)c1cnc2ccc(OCC)cc2c1NCc1ccccc1OC 69% [at 16 µM]
Cc1cc(C(=O)N2CCC(C(=O)O)CC2)c(C(F)(F)F)o1 -39.7%
CCOc1ccc(OCc2cccc(C(=O)N/N=C/c3cccnc3)c2)cc1 -7.2%
CCCOc1ccc(C(F)(F)F)cc1NC(=O)CCc1c(C)noc1C -36.3%
Cc1ccc(C)c(CNc2ccc(S(=O)(=O)N3CCCCC3)cc2)c1 -10.3%
Cc1ccc(S(=O)(=O)N[C@H]2C=C[C@H](CC(=O)N3CCC(Cc4ccccc4)CC3)O[C@H]2CO)cc1 45.1%
CCCNC(=O)C[C@H]1C[C@H]2c3cc(NC(=O)CN(C)C)ccc3O[C@H]2[C@H](CO)O1 0%
CCCNC(=O)C[C@H]1C[C@H]2c3cc(NC(=O)CN(C)C)ccc3O[C@H]2[C@@H](CO)O1 -10.1%
O=C(C[C@@H]1C[C@H]2c3cc(NC(=O)NC4CCCCC4)ccc3O[C@H]2[C@@H](CO)O1)NCc1ccncc1 4.35%
O=C(Nc1ccc(F)cc1)Nc1ccc2c(c1)[C@H]1C[C@@H](CC(=O)N3CCCCC3)O[C@H](CO)[C@H]1O2 58.6%
CN1CCN(C(=O)C[C@H]2C[C@@H]3c4cc(NS(C)(=O)=O)ccc4O[C@@H]3[C@H](CO)O2)CC1 -13.8%
O=C(C[C@@H]1C[C@H]2c3cc(NC(=O)Nc4ccc(F)cc4)ccc3O[C@H]2[C@H](CO)O1)NCC1CC1 105%
O=C1c2cccnc2C(Nc2ccc(S(=O)(=O)N3CCCCC3)cc2)N1Cc1ccccc1 (centres undefined) -24.9%
COc1ccc(COC(=O)C2=C(C)NC(=O)NC2c2ccc(OC)cc2)cc1 (centres undefined) -25.8%
Cc1cccc(NC(=O)C2CCN(S(=O)(=O)c3ccc4c(c3)OCCCO4)CC2)n1 -15.6%
CCc1ccc(-c2nc(CN3CCC(C(=O)NCCc4ccc(OC)c(OC)c4)CC3)c(C)o2)cc1 -27.3%
O=C(Nc1ccc(N2CCN(C(=O)c3ccccc3)CC2)c(Cl)c1)c1cccnc1 -32.6%
COc1ccccc1CCNCc1ccc(OC)c(OCc2ccccc2)c1 -24.2%
CCN1C(=O)[C@H]2[C@@H](c3ccc(C(F)(F)F)cc3)N[C@]3(CCCN(Cc4ccccc4)C3=O)[C@H]2C1=O 94.4%
Cc1ccc(-n2nc3c(c2NC(=O)c2ccco2)CS(=O)C3)cc1 (centres undefined) 89.7%
FC(F)(F)c1nc(-c2cccs2)ncc1-c1nnnn1-c1ccc(Cl)cc1 130%
C[C@H](CO)N1C[C@H](C)[C@H](CN(C)S(=O)(=O)c2ccc(F)cc2)Oc2ccc(NS(=O)(=O)c3ccccc3)cc2CC1=O -27.6%
Cc1ccc(S(=O)(=O)Nc2ccc3c(c2)C(=O)N([C@H](C)CO)C[C@@H](C)[C@H](CN(C)S(=O)(=O)c2ccc(F)cc2)O3)cc1 13.2%
